Screening results from PubChem.
Only some compounds are listed: those with a hit (about 19% of all), similar ones and a draw of the others.
uPA surface inh – qHTS for Inhibitors of Cell Surface uPA Generation; Potency, µM (titrated, usually from 38.3 µM), inactives show top-dose activity change, negative = inhibition, actives largely listed as inhibitors; hit rate 0.31% among 330,000; AID 540303, 2011; cell surface uPA generation assay, qHTS; active = well fitted inhibition curve with a large enough effect; inconclusive = small, poorly fitted or top-dose-only effect; inactive = no such curve, though single readings can be large or run the other way; tested in mouse RAW 264.7 cells; also: potency is read from the fitted curve at half-maximal effect; nearly all actives have a fitted effect of over 55% in size
IL1B secr inh – qHTS for Inhibitors of Inflammasome Signaling: IL-1-beta AlphaLISA Primary Screen; THP-1 LPS/ATP IL-1B secretion, AlphaLISA, 16 h; active compounds read low; activity change, % at 57.5 µM; hit rate 4.7% among 360,000; in the data active = activity change below about -50%; inconclusive = mostly about -30% to -49%
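THP-1 cells pretreated 1 hr with compounds (up to 57.5 uM final), then stimulated with LPS (250 ng/mL final) plus ATP (1.25 mM final); secreted IL-1B measured by AlphaLISA after 16 hr, decreased signal indicating inhibition.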
DT40 TDP1 no CPT – qHTS for Inhibitors of human tyrosyl-DNA phosphodiesterase 1 (TDP1): qHTS in cells in absence of CPT. DT40 Tdp1-/- hTDP1 cells, no CPT, ATP luminescence, 48 h. Potency, µM (titrated, usually from 46.2 µM), for inactives: at the highest dose activity change, negative = growth inhibition, most hits filed as inhibitors. hit rate 15% among 420,000; also: potency is read from the fitted curve at half-maximal effect; nearly all actives have a fitted effect of over 55% in size
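Growth kinetics read by CellTiter-Glo luminescence after ≥48 hr at 37 °C. Cells: DT40 Tdp1-/- stably carrying human TDP1, 400 per well, compound exposure in the absence of CPT (DMSO vehicle).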
HT1080NT lethal – qHTS for induction of synthetic lethality in tumor cells producing 2HG: qHTS for the HT-1080-NT fibrosarcoma cell line | AID 686970, 2013 | hit rate 1.6% among 360,000 | Potency, µM (titrated, usually from 46.1 µM), for the others: at the top dose activity, negative = less viability, actives largely listed as cytotoxic | HT-1080-NT fibrosarcoma viability, CellTiter-Glo ATP luminescence, 48 h;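 also: NT is the 2HG producing partner of a matched IDH1 knockdown line; potency is read from the fitted curve at half-maximal effect; 0% = DMSO-treated cells and -100% = media-only wells without cells; nearly all actives have a fitted effect of over 55% in size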
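HT-1080-NT; 750 cells/well; 5% FBS RPMI; 48 h compound, 37 degrees C; CellTiter-Glo luminescence; curve fitting and curve-class assignment.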
TDP1 cell CPT – qHTS for Inhibitors of human tyrosyl-DNA phosphodiesterase 1 (TDP1): qHTS in cells in presence of CPT; chicken DT40 Tdp1-/-;hTDP1 cells + 20 nM CPT, ATP luminescence, 48 h; Potency, µM (titrated, usually from 46.2 µM), for the others: at the top dose activity change, negative = growth inhibition, hits mostly inhibitors; hit rate 12% among 420,000; AID 686979, 2013; also: potency is read from the fitted curve at half-maximal effect; nearly all actives have a fitted effect of over 55% in size
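Chicken DT40 Tdp1-/- cells stably complemented with human TDP1 were seeded at 400 cells/well in medium containing 20 nM camptothecin, exposed to pin-transferred compounds, and grown at 37 °C for at least 48 hr. Viability was read as ATP luminescence.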
HT1080 IDH1KD tx – qHTS for induction of synthetic lethality in tumor cells producing 2HG: qHTS for the HT-1080-IDH1KD cell line; Potency, µM (titrated, usually from 46.1 µM), for the others: at the highest dose activity, negative = toxicity, actives largely listed as cytotoxic; HT-1080 IDH1 knockdown viability, ATP luminescence, 48 h; hit rate 2% among 360,000;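 also: potency is read from the fitted curve at half-maximal effect; 0% = DMSO wells and -100% = cell-free medium wells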
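In this qHTS, HT-1080 cells depleted of IDH1 are exposed for 48 h at 37 °C to compound titrations. Toxicity is scored from CellTiter-Glo luminescence, with DMSO as full viability and medium alone as none.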
Active calls of the source: *; ? = inconclusive; · = not tested or not shown; [ ] = dose if it differs, or a comment. Unless noted, calls follow the shape of the dose curve; as a rule, active = well fitted curve in the direction sought with a large enough effect; inconclusive = small, poorly fitted or top-dose-only effect, or another doubt; inactive = no such curve, though single readings can be large; an effect the other way counts as inactive or inconclusive. Unless noted, % is scaled to controls: 0 for no effect and ±100 for the full control effect.

SMILES	uPA surface inh	IL1B secr inh	DT40 TDP1 no CPT	HT1080NT lethal	TDP1 cell CPT	HT1080 IDH1KD tx
O=C(C(=O)N1CCC(Cc2ccccc2)CC1)c1cccc(Br)c1	·	-18	?	1%	?	?
CN(C)c1ccc(CNC(=O)C2COc3ccccc3C2)cc1 (stereo not drawn)	·	·	-16%	·	-30%	·
Cc1ccc(-c2noc(C(C)NS(=O)(=O)c3ccc(C)cc3)n2)cc1 (stereo not drawn)	·	·	21µM*	·	?	·
C#CCOc1ccccc1CNc1ccccc1	-10%	0	-24%	-2%	-7%	-1%
COc1cc(=O)n2c(c1C(=O)NCc1ccsc1)CCN(Cc1nc3ccccc3[nH]1)CC2	·	·	0%	·	-10%	·
COc1ccc(NC(=O)C[C@H]2C(=O)N(Cc3ccccc3)C[C@@H]2C)cc1	·	0	-27%	13%	-6%	11%
CCc1ccc(NC(=O)CSc2nc(=O)n(CCCN3CCOCC3)c3c2CCC3)cc1	-30%	-3	-15%	-1%	7%	5%
CCCCC(=O)N(Cc1ccc(-c2ccccc2-c2nn[nH]n2)cc1)[C@@H](C(=O)O)C(C)C	·	·	-21%	·	-18%	·
CCCC(=O)N1CC2(CCC)CN(C(=O)CCC)CC(CCC)(C1)C2=O	8%	-14	-27%	-4%	-22%	-4%
COc1ccc(-c2noc(N3CCC(C(=O)Nc4ccc(C)c(F)c4)CC3)n2)cc1OC	·	·	16µM*	·	?	·
CN(c1nnc(NC(=O)Nc2ccc(Br)cc2)s1)C1CCCCC1	·	·	15µM*	·	?	·
CCOc1ccc(C(=O)CCc2nc3ccccc3s2)cc1	-1%	-4	-18%	?	-10%	?
C=CCOc1ccc(/C=N/NC(=O)C(C)Sc2ccccn2)cc1OC (stereo not drawn)	-15%	13	0%	10%	-18%	-2%
CCNC(=O)C(=O)N/N=C/c1cc([N+](=O)[O-])ccc1O	5%	0	?	-20%	15µM*	?
CCOC(=O)C(C)Oc1cccc2c(=O)n(CC(=O)NCc3ccccc3)ccc12 (stereo not drawn)	-4%	-98*	0.92µM*	0.52µM*	0.58µM*	0.52µM*
Cc1ccc(NC(=O)N2CCN3CCCCC3C2)cc1C (stereo not drawn)	·	·	-2%	·	2%	·
CC(C)(C)C(=O)Cn1c(=O)n(-c2ccccc2)c(=O)c2c3c(sc21)CCC3	·	·	18µM*	·	15µM*	·
CC1=C(C(=O)Nc2ccccc2)C(c2ccncc2)n2nc(SCc3ccccc3Cl)nc2N1 (stereo not drawn)	·	·	-15%	·	-3%	·
COc1ccc(Cl)cc1-c1cc(C(=O)Nc2ccc(C)c(NS(C)(=O)=O)c2)[nH]n1	·	?	21µM*	21µM*	18µM*	23µM*
COc1ccc(S(=O)(=O)N2CCN(CC(=O)Nc3sccc3C(N)=O)CC2)cc1OC	-4%	31	23µM*	-5%	?	0%
COc1ccccc1-c1cc2nc(C)c(CCC(=O)NCc3ccc(F)cc3)c(C)n2n1	4%	16	?	-1%	?	6%
CC(/C=C/c1ccco1)=N/NC(=O)Cc1cccs1	-5%	-8	4µM*	0%	7.1µM*	5%
C[N+](C)(C)CCC(=O)c1cccc2ccccc12	·	·	0.92µM*	·	0.58µM*	·
COCCCNC(=O)C(C)n1c2ccccc2c2cnn(C)c(=O)c21 (stereo not drawn)	·	·	-21%	·	-16%	·
COc1ccccc1NC(=O)c1ccc(CSc2ccccc2)o1	?	0	-19%	-1%	?	15%
SMILES	uPA surface inh	IL1B secr inh	DT40 TDP1 no CPT	HT1080NT lethal	TDP1 cell CPT	HT1080 IDH1KD tx
COc1cc(CN2CCCC(n3cc(C(=O)N4CCCCC4)nn3)C2)cc(OC)c1 (stereo not drawn)	·	·	23µM*	·	?	·
CCC1(c2ccc(F)cc2)NC(=O)N(CC(=O)NCc2ccccc2Cl)C1=O (stereo not drawn)	-6%	-4	?	16%	-25%	0%
CC(C)c1ccc(C2CC(c3ccc(Br)cc3)=NN2C(N)=S)cc1 (stereo not drawn)	2%	-4	9.2µM*	-23%	15µM*	?
O=C1CCNc2cc3ccccc3cc21	-1%	19	?	-21%	?	16µM*
Cc1ccc(C(=O)OCn2ncc(Cl)c(Cl)c2=O)cc1	-9%	-99*	2.6µM*	5.8µM*	1.8µM*	5.2µM*
O=C(CN1CCN(c2ccccc2O)CC1)Nc1cc([N+](=O)[O-])ccc1Cl	-4%	27	?	-4%	?	-5%
COc1ccc(CN(C(=O)CSc2nnc(-c3ccccc3C)o2)c2ccc(F)cc2)cc1	6%	-3	23µM*	?	?	?
CCOC(=O)c1ccc(NC(=O)c2c(NCc3cccc(OC)c3OC)sc3c2CCC3)cc1	·	·	21µM*	·	15µM*	·
COc1ccc(-c2cnc3c(NC=O)cc(-c4ccc(S(C)(=O)=O)cc4)cn23)cc1OC	·	-19	2.9µM*	?	2.9µM*	?
O=c1c(-c2cccs2)nc2cnc(N3CCNCC3)nc2n1C1CC1	·	·	21µM*	·	?	·
CC(O)(c1ccccc1)c1nc(/C=C/c2ccccc2)cs1 (stereo not drawn)	·	0	?	?	?	?
CCOC(=O)C(C)Sc1nc(=O)n2cc(C)ccc2n1 (stereo not drawn)	2%	-101*	2%	17%	2%	18%
CN(C)CCN[C@H]1CCC2C3CC=C4C[C@@H](O)CC[C@]4(C)C3CC[C@@]21C (stereo partly drawn)	-5%	5	3.3µM*	-7%	5.8µM*	-1%
CC(C)NC(=O)CCN1C(=O)c2ccccc2Sc2ncccc21	6%	0	25%	7%	-9%	5%
COc1ccc(C2=C(C=C(C#N)C#N)C(c3ccccc3C)c3ccccc3O2)cc1OC (stereo not drawn)	-4%	-18	21µM*	-5%	?	-14%
NC(=S)Nc1ccc(Cl)c(Cl)c1	?	-8	9.2µM*	-14%	12µM*	-2%
COc1ccccc1-c1cc(C(F)(F)F)nc(N2CCCC2)n1	-1%	30	?	1%	-14%	5%
Cc1cccc(-c2nc(CCNC(=O)Cc3ccc(F)cc3)cs2)c1	·	·	23µM*	·	?	·
CCc1nc2ccc(C(=O)NCCCn3ccnc3)cn2c1N(C)Cc1ccc(OC)cc1	·	-23	15µM*	10%	?	14%
